For 48 compounds, Potency, activity, negative = inhibition and activity change, negative = inhibition results are on record in PubChem BioAssay (Tox21).

Assay [1] concerns the target Acetylcholinesterase (Homo sapiens) (UniProt P22303). Nature of the assay: Acetylcholinesterase (AChE) small molecule antagonists: colormetric cell-based qHTS assay (AID 1347395). Further: nearly all actives have a fitted effect of over 30% in size. Further: potency means the concentration at half of the fitted maximal effect. Summed up:
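In this cell-based qHTS, attached SH-SY5Y cells were treated with test chemicals for 30 min, after which acetylthiocholine hydrolysis was followed by DTNB colour development over 90 min at 37 C.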
Background: qHTS replaces the single test concentration by a dilution series.

Assay [2] has the same target. Nature of the assay: Acetylcholinesterase (AChE) small molecule antagonists: enzyme-based qHTS assay (AID 1347397). Further: nearly all actives have a fitted effect of over 55% in size. Further: potency means the concentration at half of the fitted maximal effect. The settings on record: Potency: AChE enzyme activity inhibition; outcome: AChE enzyme activity inhibition. Summed up: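 Human recombinant acetylcholinesterase; substrate acetylthiocholine; thiocholine quantified with DTNB (colorimetric). Compound preincubation 30 min RT; reaction 10 min RT.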

Assay [3] shares this target. Nature of the assay: Acetylcholinesterase (AChE) small molecule antagonists: fluorescence cell-based qHTS assay (AID 1347398). Further: nearly all actives have a fitted effect of over 50% in size. Further: potency means the concentration at half of the fitted maximal effect. The conditions noted are these: Potency: AChE activity; outcome: AChE activity. The method in brief:
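Thiocholine generated from acetylthiocholine by SH-SY5Y cell AChE is detected with Thiolite Green (Ex/Em 490/520 nm) after 40 min at room temperature, following 30 min compound pretreatment at 37 C.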

The target is the same in assay [4]. Nature of the assay: Acetylcholinesterase (AChE) small molecule antagonists: enzyme-based qHTS assay with human liver microsomes (AID 1347399). Further: nearly all actives have a fitted effect of over 60% in size. The conditions noted are these: Potency: qHTS inhibition; outcome: qHTS inhibition. The method in brief:
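Recombinant human AChE (50 mU/mL in the enzyme mix) and human liver microsomes (0.25 mg/mL final) were preincubated with compound and NADPH (0.25 mg/mL final) for 30 min at 37 C. Acetylthiocholine/DTNB was then added; thiocholine was read colorimetrically after 10 min at room temperature.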

SMILES strings stand for the structures. Several values for one entry are separate records, joined by “and”; a condition that tells them apart may be missing. Identical values can stand only once. Results filed as inconclusive are left out. Activity calls are given as the source filed them. The call rests on the fitted dose curve.
On the % scale 0 is the no-effect control and ±100 the full control effect.

Sequence of Acetylcholinesterase (Homo sapiens) (P22303 whole entry, looked up): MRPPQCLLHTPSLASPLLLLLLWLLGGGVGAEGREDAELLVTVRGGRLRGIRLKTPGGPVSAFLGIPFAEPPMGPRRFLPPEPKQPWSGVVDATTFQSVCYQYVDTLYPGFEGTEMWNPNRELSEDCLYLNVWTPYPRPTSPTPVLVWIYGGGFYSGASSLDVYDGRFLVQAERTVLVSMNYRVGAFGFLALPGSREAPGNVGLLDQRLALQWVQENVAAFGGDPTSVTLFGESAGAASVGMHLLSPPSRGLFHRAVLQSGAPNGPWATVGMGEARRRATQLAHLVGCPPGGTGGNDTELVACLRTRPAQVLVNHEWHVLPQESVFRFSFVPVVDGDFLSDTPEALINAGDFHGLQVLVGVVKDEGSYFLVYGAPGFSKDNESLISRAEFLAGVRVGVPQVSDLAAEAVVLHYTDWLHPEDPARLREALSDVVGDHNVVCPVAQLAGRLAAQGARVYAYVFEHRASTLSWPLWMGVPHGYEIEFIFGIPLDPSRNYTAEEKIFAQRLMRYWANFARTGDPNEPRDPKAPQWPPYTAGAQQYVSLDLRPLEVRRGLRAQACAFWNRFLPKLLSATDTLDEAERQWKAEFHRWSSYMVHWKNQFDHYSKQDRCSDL

Take `O=C(O)CCCCCCCCCCC(=O)O`: the Potency entry in assay [1], in assay [2], in assay [3] and in assay [4] was “inactive” throughout.
For the compound `N=C(N)c1ccc(OCCCCCOc2ccc(C(=N)N)cc2)cc1`, the Potency in assay [1] was 35.4 µM (active) and 30.3 µM (active) and 17.4 µM (active); in assay [2], 53.9 µM (active); in assay [3], 22.4 µM (active) and 27 µM (active). Moreover, the Potency entry in assay [4] is “inactive”.
`Cc1cc(=O)[nH]c(C(C)C)n1`: the Potency entry in assay [1], in assay [2], in assay [3] and in assay [4] was “inactive” in each case.
As for `CCO[Si](CCCCl)(OCC)OCC`, the Potency result in assay [1], in assay [2], in assay [3] and in assay [4] was “inactive” each time.
Turning to `O=C1O[C@@H]2[C@@H](O)[C@H](O)O[C@@H]2[C@H]1O`, the Potency result in assay [1], in assay [2], in assay [3] and in assay [4] was “inactive” throughout.
With `CC(=O)OC[C@H]1O[C@@H](OC(C)=O)[C@H](OC(C)=O)[C@@H]1OC(C)=O`, the Potency entry in assay [1], in assay [2], in assay [3] and in assay [4] was “inactive” in each case.
`C#C[C@]1(O)CC[C@H]2[C@@H]3CCc4cc(O)ccc4[C@H]3CC[C@@]21C`: the Potency entry in assay [1], in assay [2], in assay [3] and in assay [4] was “inactive” each time.
Take `CCC(=O)O[C@H]1[C@H](O[C@@H]2[C@@H](C)[C@H](O[C@H]3C[C@@](C)(OC)[C@@H](O)[C@H](C)O3)[C@@H](C)C(=O)O[C@H](CC)[C@@](C)(O)[C@H](O)[C@@H](C)C(=O)[C@H](C)C[C@@]2(C)O)O[C@H](C)C[C@@H]1N(C)C`: the Potency entry in assay [1], in assay [2], in assay [3] and in assay [4] was “inactive” in each case.
As for `CC1(C)O[C@@H]2C[C@H]3[C@@H]4CCC5=CC(=O)C=C[C@]5(C)[C@@]4(F)[C@@H](O)C[C@]3(C)[C@]2(C(=O)CO)O1`, the Potency result in assay [1], in assay [2], in assay [3] and in assay [4] was “inactive” throughout.
As to `O=C1CC2CC1C1CCCC21` (configuration not stated), the Potency result in assay [1], in assay [2], in assay [3] and in assay [4] was “inactive” each time.
Regarding `CC(C)C(=O)OCc1cccc(OC(=O)[C@@H]2N3C(=O)[C@@H](NC(=O)Cc4ccccc4)[C@H]3SC2(C)C)c1`, the Potency result in assay [1], in assay [2], in assay [3] and in assay [4] was “inactive” each time.
On to `O=C(c1ccccc1)C(O)c1ccccc1` (configuration not stated), for which the Potency entry in assay [1], in assay [2], in assay [3] and in assay [4] was “inactive” each time.
Regarding `c1ccc(Nc2ccccc2)cc1`, the Potency entry in assay [1], in assay [2], in assay [3] and in assay [4] was “inactive” in each case.
On to `NNCCc1ccccc1`, for which the Potency entry in assay [1], in assay [2], in assay [3] and in assay [4] was “inactive” in each case.
For `C[C@H]1[C@@H](c2ccccc2)NC(=O)N1C`, the Potency result in assay [1], in assay [2], in assay [3] and in assay [4] was “inactive” in each case.
Turning to `Cc1ccc(C(=O)Nc2ccc(S(=O)(=O)O)c3cc(S(=O)(=O)O)cc(S(=O)(=O)O)c23)cc1NC(=O)c1cccc(NC(=O)Nc2cccc(C(=O)Nc3cc(C(=O)Nc4ccc(S(=O)(=O)O)c5cc(S(=O)(=O)O)cc(S(=O)(=O)O)c45)ccc3C)c2)c1`, the Potency result in assay [1], in assay [2], in assay [3] and in assay [4] was “inactive” throughout.
Turning to `N#Cc1ccccc1C#N`, the Potency result in assay [1], in assay [2], in assay [3] and in assay [4] was “inactive” in each case.
Take `CC(C)(C)c1cc(CCC(=O)OCC(COC(=O)CCc2cc(C(C)(C)C)c(O)c(C(C)(C)C)c2)(COC(=O)CCc2cc(C(C)(C)C)c(O)c(C(C)(C)C)c2)COC(=O)CCc2cc(C(C)(C)C)c(O)c(C(C)(C)C)c2)cc(C(C)(C)C)c1O`: the Potency entry in assay [1], in assay [2], in assay [3] and in assay [4] was “inactive” in each case.
`CCN(C=O)CC`: the Potency entry in assay [1], in assay [2], in assay [3] and in assay [4] was “inactive” in each case.
`ONc1ccccc1`: the Potency result in assay [1], in assay [2], in assay [3] and in assay [4] was “inactive” in each case.
As for `CCCCOC(=O)CO`, the Potency entry in assay [1], in assay [2], in assay [3] and in assay [4] was “inactive” in each case.
With `COC(=O)[C@H]1[C@H]2C[C@@H]3c4[nH]c5cc(OC)ccc5c4CCN3C[C@H]2C[C@@H](OC(=O)c2cc(OC)c(OC)c(OC)c2)[C@@H]1OC`, the Potency result in assay [1], in assay [2], in assay [3] and in assay [4] was “inactive” each time.
For the compound `CCOC(=O)NNc1nncc2ccccc12`, the Potency entry in assay [1], in assay [2], in assay [3] and in assay [4] was “inactive” in each case.
Consider `CC(C)(C)OC=O`, for which the Potency entry in assay [1], in assay [2], in assay [3] and in assay [4] was “inactive” in each case.
`CCCCCCOC(=O)C(C)C`: the Potency entry in assay [1], in assay [2], in assay [3] and in assay [4] was “inactive” each time.
Regarding `CC(=O)OCC(=O)[C@@]1(O)[C@H](C)C[C@H]2[C@@H]3CCC4=CC(=O)C=C[C@]4(C)[C@@]3(F)[C@@H](O)C[C@@]21C`, the Potency entry in assay [1], in assay [2], in assay [3] and in assay [4] was “inactive” in each case.
Turning to `CCCCCCCC/C=C\CCCCCCCCN`, the Potency result in assay [1], in assay [2], in assay [3] and in assay [4] was “inactive” each time.
For `CCC(CO)CO`, the Potency result in assay [1], in assay [2], in assay [3] and in assay [4] was “inactive” in each case.
With `C#CC(C)N(C)C(=O)Nc1ccc(Cl)cc1` (configuration not stated), the Potency entry in assay [1], in assay [2], in assay [3] and in assay [4] was “inactive” in each case.
On to `CCOCC(O)COc1ccc(NC(=O)CC[S+](C)C)cc1` (configuration not stated), for which the Potency result in assay [1], in assay [2], in assay [3] and in assay [4] was “inactive” throughout.
Regarding `Cc1ccc2n[nH]nc2c1`, the Potency result in assay [1], in assay [2], in assay [3] and in assay [4] was “inactive” each time.
For the compound `CCCCNC(=O)NCCCC`, the Potency entry in assay [1], in assay [2], in assay [3] and in assay [4] was “inactive” each time.
For `CC(=O)OC/C=C(\C)CCC=C(C)C`, the Potency result in assay [1], in assay [2], in assay [3] and in assay [4] was “inactive” in each case.
Turning to `CCCCC(CC)COC(=O)/C=C/c1ccc(OC)cc1` (configuration not stated), the Potency result in assay [1], in assay [2], in assay [3] and in assay [4] was “inactive” each time.
Regarding `CCCCCCOC(C)=O`, the Potency entry in assay [1], in assay [2], in assay [3] and in assay [4] was “inactive” throughout.
For `O=C1CCC(C2CCCCC2)CC1`, the Potency result in assay [1], in assay [2], in assay [3] and in assay [4] was “inactive” each time.
Take `CCCOc1ccc(S(=O)(=O)N2CCN(CC)CC2)cc1-c1nc2c(CC)n(Cc3ccccn3)nc2c(=O)[nH]1`: the Potency entry in assay [1], in assay [2], in assay [3] and in assay [4] was “inactive” throughout.
With `COC(=O)c1cccnc1`, the Potency result in assay [1], in assay [2], in assay [3] and in assay [4] was “inactive” each time.
In the case of `CCOCCO`, the Potency result in assay [1], in assay [2], in assay [3] and in assay [4] was “inactive” throughout.
As for `Oc1ccc2ccccc2c1N=Nc1ccccc1`, the Potency result in assay [1], in assay [2], in assay [3] and in assay [4] was “inactive” throughout.
As for `Cc1ncsc1CCO`, the Potency entry in assay [1], in assay [2], in assay [3] and in assay [4] was “inactive” each time.
For the compound `COc1cc(S(=O)(=O)Nc2ccccc2)c(OC)cc1N`, the Potency result in assay [1], in assay [2], in assay [3] and in assay [4] was “inactive” each time.
With `CCCCCCCCCCCCCCCCCC(=O)OCC(O)CO` (configuration not stated), the Potency entry in assay [1], in assay [2], in assay [3] and in assay [4] was “inactive” throughout.
`CC(CC=O)c1ccccc1` (configuration not stated): the Potency entry in assay [1], in assay [2], in assay [3] and in assay [4] was “inactive” throughout.
As for `CCCCC(CC)COC(=O)c1ccccc1C(=O)O` (configuration not stated), the Potency result in assay [1], in assay [2], in assay [3] and in assay [4] was “inactive” each time.
As for `C[C@@H]1CCN(C(=O)[C@H](CCCN=C(N)N)NS(=O)(=O)c2cccc3c2NC[C@H](C)C3)[C@@H](C(=O)O)C1`, the Potency entry in assay [1], in assay [2], in assay [3] and in assay [4] was “inactive” each time.
Turning to `Nc1ccc(S(=O)(=O)Nc2ccnn2-c2ccccc2)cc1`, the activity, negative = inhibition in assay [1] is -0.528% [at 23.6 µM] (inactive). For the same compound, the activity change, negative = inhibition in assay [2] is -0.415% [at 23.6 µM] (inactive); in assay [3], 5.71% [at 23.8 µM] (inactive); in assay [4] it was -0.674% [at 23.6 µM] (inactive).
`Oc1ccc(O)cc1`: the Potency result in assay [1], in assay [2], in assay [3] and in assay [4] was “inactive” throughout.
